# HCV inh = qHTS Assay for Inhibitors of Hepatitis C Virus (HCV); Huh7.5.1 HCVcc-Cre infection, luciferase reporter, 44 h; Potency, µM (highest dose often 41.8 µM), actives largely listed as inhibitors; 340,000 tested, 3.4% active; AID 651820, 2012; active = well fitted inhibition curve with a large enough effect; inconclusive = small, poorly fitted or top-dose-only effect, or another doubt; inactive = no such curve, though single readings can be large or run the other way
#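 Cells (1,000/well) were plated 4 h before compound, then infected with HCVcc-Cre virus (~0.5 moi). After 44 h further culture, infection was read as luciferase luminescence following a 15 min substrate incubation at room temperature.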
# Vaccinia mCherry = qHTS for Stage-Specific Inhibitors of Vaccinia Orthopoxvirus: mCherry Reporter Primary qHTS. Vaccinia virus mCherry reporter infection, fluorescence. Potency, µM (highest dose often 36.5 µM), actives largely listed as inhibitors. 310,000 tested, 0.63% active. AID 720579, 2013; calls by dose curve; tested in A549 cells; note: nearly all actives have a fitted effect of over 35% in size
# Vaccinia Venus = qHTS for Stage-Specific Inhibitors of Vaccinia Orthopoxvirus: Venus Reporter Primary qHTS. Potency, µM (top dose mostly 36.5 µM), usual class: inhibitors. Vaccinia virus Venus reporter expression, fluorescence. 330,000 tested, 0.46% active; calls by dose curve; tested in A549 cells; note: nearly all actives have a fitted effect of over 30% in size
# Numbers stand for hits; 0 = inactive; ? = inconclusive; - = no result shown. In the library only some 3.3% were active in any assay of this set; here they are far more common.
SMILES,HCV inh,Vaccinia mCherry,Vaccinia Venus
COc1cccc(/C=C/c2nc(C#N)c(N3CCCCC3)o2)c1,-,0,0
COC(=O)c1cc2c(ccn2-c2ccc(F)cc2)n1Cc1cccc(OC)c1,?,0,0
CCCn1c(=N)n(CC(=O)c2ccc(Cl)cc2)c2ccccc21,13µM,?,0
N#CC[n+]1cccc(Br)c1,-,0,0
O=C(CSc1nc2ccccc2c(=O)n1Cc1ccco1)NCCN1C(=O)CSC1=O,10µM,0,0
CC(=O)c1ccc(N2C(=O)CC(N3CCN(S(=O)(=O)c4ccc(C)c(C)c4)CC3)C2=O)cc1 (stereo not drawn),0,-,-
COc1ccc(/C=N/NC(=O)c2ccc(N(C)S(=O)(=O)c3ccccc3)cc2)c(OC)c1,0,0,0
O=C(Nc1ccccc1OCc1cc(=O)n2ccccc2n1)c1cccc(Br)c1,-,0,0
N#Cc1ncc(Br)cn1,-,0,0
CN(C)C(=O)N1CCC(C(=O)NCc2ccc(F)cc2Cl)CC1,0,0,0
Cn1c(SCC(=O)NCCN2C(=O)CSC2=O)nc2ccccc2c1=O,0,0,0
CSc1ccc(/C=C/C(=O)c2ccc(O)cc2)cc1,0,11µM,?
O=[N+]([O-])c1cc([N+](=O)[O-])c(Oc2cccnc2Br)cc1NN1CCCCC1,0,13µM,?
COc1ccc(CCNC(=O)c2cnn(-c3nccc(-c4cccs4)n3)c2C)cc1OC,-,0,?
COc1ccc(S(=O)(=O)N2CCOCC2)cc1NC(=O)CCCOc1ccccc1,0,0,0
Cc1cccc(C)c1NC(=O)CCSc1nc(-c2ccc3c(c2)OCO3)cc(C(F)(F)F)n1,-,0,0
CCc1ccc(-n2nc(C)c3c(C)cc(=O)n(Cc4nc(-c5ccccc5)oc4C)c32)cc1,-,0,0
O=C1C2C3C=CC(C3=C(c3ccccc3)c3ccccc3)C2C(=O)N1Cc1ccccc1 (stereo not drawn),11µM,-,0
COc1ccc(NC(=O)Nc2ccccc2SC)cc1OC,?,0,0
CSc1ccc2nnc(-c3ccc(C)cc3)n2n1,-,0,0
C(=C\c1ccnc2ccccc12)/c1ccc(N(Cc2ccccc2)Cc2ccccc2)cc1,-,0,0
CNC(=O)COC(=O)c1c2c(nc3ccccc13)CCC2,0,-,-
COc1ccc(C(=O)Nc2ccc(S(=O)(=O)N(C)c3ccccc3)cc2)cc1,13µM,0,0
Cc1[nH]c2ccc(C(=O)OC(C)C(=O)NC3(C#N)CCCCC3)cc2c1C (stereo not drawn),14µM,0,0
CCN(CC)c1cc(C)c(/C=C/c2ccnc3ccccc23)cc1C,-,0,0
SMILES,HCV inh,Vaccinia mCherry,Vaccinia Venus
CC(C)C(=O)NNC(=O)CSc1ncnc2c1cnn2-c1ccccc1Cl,0,-,-
COC(=O)C[C@H]1C[C@H]2c3cc(NC(=O)C4CCOCC4)ccc3O[C@H]2[C@H](CO)O1,-,0,0
Cc1ccc(C(=O)NCC(=O)Nc2ccc3c(c2)CCC3)cc1C,0,0,0
COc1ccc(C(CCNCc2ccc(OC(C)C)cc2)C(C)C)cc1 (stereo not drawn),?,0,0
CC1=NN(c2nc3ccccc3[nH]2)C(=O)/C1=C/N(C)C,?,0,0
Cc1cccc(C)c1NC(=O)COC(=O)c1ccc2[nH]c3c(c2c1)CCCC3,0,-,-
CC1Cc2ccccc2N1S(=O)(=O)c1cccc(C(=O)N2CCN(c3ncccn3)CC2)c1 (stereo not drawn),?,1.6µM,0
COc1ccc(C(=O)N/N=C/c2ccc(OC)c(OS(=O)(=O)c3ccccc3)c2)cc1,10µM,?,0
CN(C)Cc1ccccc1-c1ccc2ncnc(NCc3cccs3)c2c1,-,0,0
Cc1ccc(CNC(=O)[C@H](C)N2C(=O)N3CCc4c([nH]c5ccccc45)[C@@]3(C)C2=O)cc1,?,0,0
CC(C)CC1Nc2ncnc(N3CCN(c4ccccn4)CC3)c2N(Cc2ccc(Br)cc2)C1=O (stereo not drawn),25µM,0,?
COc1ccc(C(=O)C(Cc2ccccc2)N(C)C)cc1 (stereo not drawn),0,-,-
CC(=O)Oc1c(C)c(C)c2c(c1C)CC[C@@](C)(CCC[C@H](C)CCC[C@H](C)CCCC(C)C)O2,0,0,0
CCCCC(CC)COP(=O)(OCC(CC)CCCC)OCC(CC)CCCC (stereo not drawn),0,2.51µM,?
COC(=O)c1sccc1S(=O)(=O)N(CC(=O)Nc1cc(C)ccc1C)c1ccc(C)c(C)c1,-,0,0
C=C1CCC[C@]2(C)C[C@H]3OC(=O)C(CNC(C)(CO)CO)[C@H]3CC12 (stereo partly drawn),0,7.94µM,?
Cc1nn(-c2ccccc2)c(C)c1C(=O)OCC(=O)NC12CC3CC(CC(C3)C1)C2,0,-,-

# High-throughput results as filed in PubChem.
